# Results filed as inconclusive are left out. Where a call stands in place of a potency, no number is given. The source made the active and inactive calls. The call rests on the fitted dose curve.
# Assay: Primary qHTS for Huh7 cytotoxicity: counterscreen for inhibitors of MERS-S pseudotyped particle cell entry (AID 1479147)
# Conditions: cell viability read-out; series mostly up to 57.1 µM
Structure (SMILES),Potency,outcome
CCCCCCCCCCCC(=O)[O][Sn]([CH2]CCC)([CH2]CCC)[O]C(=O)CCCCCCCCCCC,inactive,–
CC1(C)S[C@@H]2[C@H](NC(=O)C(c3ccccc3)S(=O)(=O)O)C(=O)N2[C@H]1C(=O)O (stereo partly specified),inactive,–
CCOCCn1c(C2CCN(CCc3ccc(C(C)(C)C(=O)O)cc3)CC2)nc2ccccc21,inactive,–
CC(=O)OC(C)OC(=O)C(C)c1ccc(-c2ccccc2)c(F)c1 (stereo unspecified),inactive,–
Cc1ccc(C(C)C)cc2c(C)ccc1-2,inactive,–
Oc1ccccc1,inactive,–
CC(=O)Oc1cc(C(C)C)c(OCCN(C)C)cc1C,inactive,–
CC(C)Cc1ccc(CC(=O)O)cc1,inactive,–
O=C(NC(Cc1cc(=O)[nH]c2ccccc12)C(=O)O)c1ccc(Cl)cc1 (stereo unspecified),inactive,–
NCCCC[C@H](N[C@@H](CCc1ccccc1)C(=O)O)C(=O)N1CCC[C@H]1C(=O)O,inactive,–
C/C=C1\[C@H]2C=C(C)C[C@]1(N)c1ccc(=O)[nH]c1C2,inactive,–
CNC[C@H](O)c1cccc(O)c1,inactive,–
C[C@@H]1CN(c2c(F)c(F)c3c(=O)c(C(=O)O)cn(C4CC4)c3c2F)C[C@H](C)N1,inactive,–
Cc1ccc(C(=O)C(C)CN2CCCCC2)cc1 (stereo unspecified),inactive,–
CC(C)(C)NC[C@H](O)COc1cccc2c1CCCC2=O,inactive,–
CCn1cc(C(=O)O)c(=O)c2cnc(N3CCNCC3)nc21,inactive,–
CCCCC(CC)CN1CN(CC(CC)CCCC)CC(C)(N)C1 (stereo unspecified),inactive,–
Cc1ccc(-c2ncc(Cl)cc2-c2ccc(S(C)(=O)=O)cc2)cn1,inactive,–
OCc1ccc(Cl)cc1Cl,inactive,–

Structure (SMILES),Potency,outcome
CC[C@H](C)C(=O)O[C@H]1C[C@H](O)C=C2C=C[C@H](C)[C@H](CC[C@@H](O)C[C@@H](O)CC(=O)O)[C@H]21,inactive,–
CCCCCCCCCCOc1cc2c(=O)c(C(=O)OCC)c[nH]c2cc1OCC,–,inactive [at 5.34 µM]
COc1cc(C(=O)NS(=O)(=O)c2ccccc2C)ccc1Cc1cn(C)c2ccc(NC(=O)OC3CCCC3)cc12,inactive,–
O=C(OCC1(COC(=O)c2cccnc2)CCCC(COC(=O)c2cccnc2)(COC(=O)c2cccnc2)C1O)c1cccnc1,inactive,–
COc1ccc(C(=O)NCc2ccc(OCCN(C)C)cc2)cc1OC,inactive,–
CO/N=C(/C(=O)N[C@@H]1C(=O)N2C(C(=O)OCOC(=O)C(C)(C)C)=C(C)CS[C@H]12)c1csc(N)n1,inactive,–
N#CSCC(=O)O,inactive,–
C[N+](C)(C)CCCCCC[N+](C)(C)C,inactive,–
c1ccc2c(c1)CCCC2C1=NCCN1 (stereo unspecified),inactive,–
Cc1cc(O)cc2c1O[C@](C)(CCC[C@H](C)CCC[C@H](C)CCCC(C)C)CC2,inactive,–
CCCCCN(CCCOC)C(=O)C(CCC(=O)O)NC(=O)c1ccc(Cl)c(Cl)c1 (stereo unspecified),inactive,–
C[C@H]1O[C@@H](n2cc(F)c(=O)[nH]c2=O)[C@H](O)[C@@H]1O,inactive,–
C[N+]1(C)[C@@H]2CC(OC(=O)[C@H](CO)c3ccccc3)C[C@H]1[C@@H]1O[C@@H]12 (stereo partly specified),inactive,–
NS(=O)(=O)c1cc(Cl)c(Cl)c(S(N)(=O)=O)c1,inactive,–
NC[C@H]1O[C@H](O[C@H]2[C@H](O)[C@@H](O[C@H]3O[C@H](CO)[C@@H](O)[C@H](N)[C@H]3O)[C@H](N)C[C@@H]2N)[C@H](O)[C@@H](O)[C@@H]1O,–,inactive [at 5.34 µM]
O=c1c(-c2ccc(O)cc2)coc2cc(O)cc(O)c12,inactive,–
CC(=O)N(CC(O)CO)c1c(I)c(C(=O)NCC(O)CO)c(I)c(C(=O)NCC(O)CO)c1I (stereo unspecified),inactive,–
NC(CS)C(=O)O (stereo unspecified),inactive,–
NC1CCN(c2nc3c(cc2F)c(=O)c(C(=O)O)cn3-c2ccc(F)cc2F)C1 (stereo unspecified),inactive,–

# Assay: Primary qHTS for inhibitors of MERS-S pseudo-typed particle cell entry (AID 1479149); further: nearly all actives have a fitted effect of over 60% in size
# Conditions: MERS-S pseudotyped particle entry, luciferase; series mostly up to 57.1 µM
Structure (SMILES),Potency,outcome
CCCCCCCCCCCC(=O)[O][Sn]([CH2]CCC)([CH2]CCC)[O]C(=O)CCCCCCCCCCC,inactive,–
CC1(C)S[C@@H]2[C@H](NC(=O)C(c3ccccc3)S(=O)(=O)O)C(=O)N2[C@H]1C(=O)O (stereo partly specified),inactive,–
CCOCCn1c(C2CCN(CCc3ccc(C(C)(C)C(=O)O)cc3)CC2)nc2ccccc21,inactive,–
CC(=O)OC(C)OC(=O)C(C)c1ccc(-c2ccccc2)c(F)c1 (stereo unspecified),inactive,–
Cc1ccc(C(C)C)cc2c(C)ccc1-2,inactive,–
Oc1ccccc1,inactive,–
CC(=O)Oc1cc(C(C)C)c(OCCN(C)C)cc1C,inactive,–
CC(C)Cc1ccc(CC(=O)O)cc1,inactive,–
O=C(NC(Cc1cc(=O)[nH]c2ccccc12)C(=O)O)c1ccc(Cl)cc1 (stereo unspecified),inactive,–
NCCCC[C@H](N[C@@H](CCc1ccccc1)C(=O)O)C(=O)N1CCC[C@H]1C(=O)O,inactive,–
C/C=C1\[C@H]2C=C(C)C[C@]1(N)c1ccc(=O)[nH]c1C2,inactive,–
CNC[C@H](O)c1cccc(O)c1,inactive,–
C[C@@H]1CN(c2c(F)c(F)c3c(=O)c(C(=O)O)cn(C4CC4)c3c2F)C[C@H](C)N1,inactive,–
Cc1ccc(C(=O)C(C)CN2CCCCC2)cc1 (stereo unspecified),inactive,–
CC(C)(C)NC[C@H](O)COc1cccc2c1CCCC2=O,inactive,–
CCn1cc(C(=O)O)c(=O)c2cnc(N3CCNCC3)nc21,inactive,–
CCCCC(CC)CN1CN(CC(CC)CCCC)CC(C)(N)C1 (stereo unspecified),inactive,–
Cc1ccc(-c2ncc(Cl)cc2-c2ccc(S(C)(=O)=O)cc2)cn1,inactive,–
OCc1ccc(Cl)cc1Cl,inactive,–

Structure (SMILES),Potency,outcome
CC[C@H](C)C(=O)O[C@H]1C[C@H](O)C=C2C=C[C@H](C)[C@H](CC[C@@H](O)C[C@@H](O)CC(=O)O)[C@H]21,inactive,–
CCCCCCCCCCOc1cc2c(=O)c(C(=O)OCC)c[nH]c2cc1OCC,–,inactive [at 5.34 µM]
COc1cc(C(=O)NS(=O)(=O)c2ccccc2C)ccc1Cc1cn(C)c2ccc(NC(=O)OC3CCCC3)cc12,inactive,–
O=C(OCC1(COC(=O)c2cccnc2)CCCC(COC(=O)c2cccnc2)(COC(=O)c2cccnc2)C1O)c1cccnc1,inactive,–
COc1ccc(C(=O)NCc2ccc(OCCN(C)C)cc2)cc1OC,inactive,–
CO/N=C(/C(=O)N[C@@H]1C(=O)N2C(C(=O)OCOC(=O)C(C)(C)C)=C(C)CS[C@H]12)c1csc(N)n1,inactive,–
N#CSCC(=O)O,inactive,–
C[N+](C)(C)CCCCCC[N+](C)(C)C,inactive,–
c1ccc2c(c1)CCCC2C1=NCCN1 (stereo unspecified),inactive,–
Cc1cc(O)cc2c1O[C@](C)(CCC[C@H](C)CCC[C@H](C)CCCC(C)C)CC2,inactive,–
CCCCCN(CCCOC)C(=O)C(CCC(=O)O)NC(=O)c1ccc(Cl)c(Cl)c1 (stereo unspecified),inactive,–
C[C@H]1O[C@@H](n2cc(F)c(=O)[nH]c2=O)[C@H](O)[C@@H]1O,inactive,–
C[N+]1(C)[C@@H]2CC(OC(=O)[C@H](CO)c3ccccc3)C[C@H]1[C@@H]1O[C@@H]12 (stereo partly specified),inactive,–
NS(=O)(=O)c1cc(Cl)c(Cl)c(S(N)(=O)=O)c1,inactive,–
NC[C@H]1O[C@H](O[C@H]2[C@H](O)[C@@H](O[C@H]3O[C@H](CO)[C@@H](O)[C@H](N)[C@H]3O)[C@H](N)C[C@@H]2N)[C@H](O)[C@@H](O)[C@@H]1O,–,inactive [at 5.34 µM]
O=c1c(-c2ccc(O)cc2)coc2cc(O)cc(O)c12,inactive,–
CC(=O)N(CC(O)CO)c1c(I)c(C(=O)NCC(O)CO)c(I)c(C(=O)NCC(O)CO)c1I (stereo unspecified),inactive,–
NC(CS)C(=O)O (stereo unspecified),inactive,–
NC1CCN(c2nc3c(cc2F)c(=O)c(C(=O)O)cn3-c2ccc(F)cc2F)C1 (stereo unspecified),inactive,–
